# For some assays here: Results with a measured potency or affinity are listed apart.
# Columns and labels:
# Design in all cases: scale not given: direction of the effect not stated beside the values
# [1] = target: Protein translocase subunit SecA (Escherichia coli (strain K12)) (UniProt P10408); experiment: Assay to Identify E. coli SecA ATPase Inhibitors; format: functional; conditions: 30 µM
# [2] = target: T1, Ubiquitin-activating enzyme e1, putative (Leishmania donovani (strain BPK282A1)) (UniProt E9BSI1); experiment: Leishmania donovani Ubiquitin Activating Enzyme (LdE1); format: functional; conditions: 30 µM
# T1 sequence (whole entry): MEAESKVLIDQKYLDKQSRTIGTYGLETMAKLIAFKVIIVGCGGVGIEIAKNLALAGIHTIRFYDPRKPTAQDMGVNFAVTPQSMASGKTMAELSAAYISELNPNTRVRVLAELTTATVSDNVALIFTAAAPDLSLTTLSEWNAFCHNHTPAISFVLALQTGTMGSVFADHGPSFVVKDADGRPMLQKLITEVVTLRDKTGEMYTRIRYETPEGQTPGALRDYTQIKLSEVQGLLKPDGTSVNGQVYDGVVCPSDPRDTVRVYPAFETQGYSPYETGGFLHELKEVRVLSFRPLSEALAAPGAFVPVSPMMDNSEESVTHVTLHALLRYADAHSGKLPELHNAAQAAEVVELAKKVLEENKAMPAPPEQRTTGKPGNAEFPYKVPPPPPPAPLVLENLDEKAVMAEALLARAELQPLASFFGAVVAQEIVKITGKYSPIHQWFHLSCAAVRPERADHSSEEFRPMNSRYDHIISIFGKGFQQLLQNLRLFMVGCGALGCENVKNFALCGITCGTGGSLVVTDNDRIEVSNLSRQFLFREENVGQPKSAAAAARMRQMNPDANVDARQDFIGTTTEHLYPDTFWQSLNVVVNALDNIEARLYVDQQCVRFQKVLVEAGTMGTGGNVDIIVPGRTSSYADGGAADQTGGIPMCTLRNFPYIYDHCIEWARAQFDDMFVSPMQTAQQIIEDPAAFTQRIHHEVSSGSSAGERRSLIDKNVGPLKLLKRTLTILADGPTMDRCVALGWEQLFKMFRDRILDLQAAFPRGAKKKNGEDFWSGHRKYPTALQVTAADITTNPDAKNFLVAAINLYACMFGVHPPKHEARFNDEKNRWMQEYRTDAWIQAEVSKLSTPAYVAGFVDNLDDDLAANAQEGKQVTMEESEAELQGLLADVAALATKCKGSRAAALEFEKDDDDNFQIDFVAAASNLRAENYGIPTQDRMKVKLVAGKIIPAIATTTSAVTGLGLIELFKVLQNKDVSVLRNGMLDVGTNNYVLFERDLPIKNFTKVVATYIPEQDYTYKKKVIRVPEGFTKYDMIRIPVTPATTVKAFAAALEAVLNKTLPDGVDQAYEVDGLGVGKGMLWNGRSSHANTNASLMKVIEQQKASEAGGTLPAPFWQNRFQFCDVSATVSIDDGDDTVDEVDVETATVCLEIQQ
# [3] = target: AMP-activated protein kinase, AMPK (Homo sapiens) (UniProt P54646+O43741+P54619+Q9UGJ0+Q9Y478+Q13131+Q9UGI9); experiment: AMP-dependent Kinase enzyme assay. An in vitro enzyme assay that detects ADP turnover that is directly proportional to AMPK activity. This uses naive AMPK that is activated during the assay with MK-8722; format: functional; conditions: 30 µM
# [4] = target: Sialic acid-binding Ig-like lectin 9 (Homo sapiens) (UniProt Q9Y336); experiment: Hs-Siglec9 ALPHAscreen SOP 20170721; conditions: 10 µM
# Trypanosoma cruzi = experiment: Trypanosoma cruzi phosphomannomutase and mannose-1-phosphate guanylyltransferase assay; format: functional; conditions: 10 µM
# [5] = target: T2, Arginase-2, mitochondrial (Homo sapiens) (UniProt P78540); experiment: in vitro enzyme assay to detect the production of urea directly proportional to the activity of Arginase II; format: functional; conditions: 33.3 µM; also: in the data most compounds retested in dose-response had high values
# T2 sequence (whole entry): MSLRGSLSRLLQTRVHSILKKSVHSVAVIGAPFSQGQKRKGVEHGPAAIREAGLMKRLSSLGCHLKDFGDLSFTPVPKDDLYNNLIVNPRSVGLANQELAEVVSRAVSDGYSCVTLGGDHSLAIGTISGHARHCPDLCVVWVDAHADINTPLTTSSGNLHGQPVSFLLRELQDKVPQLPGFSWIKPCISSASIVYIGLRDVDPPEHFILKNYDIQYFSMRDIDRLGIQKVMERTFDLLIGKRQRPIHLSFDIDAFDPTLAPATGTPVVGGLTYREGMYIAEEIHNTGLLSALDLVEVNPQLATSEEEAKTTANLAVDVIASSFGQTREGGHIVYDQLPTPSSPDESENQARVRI
# [6] = target: T3, Proteasome subunit beta (Trypanosoma cruzi) (UniProt O96673); experiment: Trypanosoma cruzi proteasome chymotrypsin-like activity (TcProtChymo) assay.; also: in the data most compounds retested in dose-response had high values; format: functional; conditions: 9.37 µM
# T3 sequence (whole entry): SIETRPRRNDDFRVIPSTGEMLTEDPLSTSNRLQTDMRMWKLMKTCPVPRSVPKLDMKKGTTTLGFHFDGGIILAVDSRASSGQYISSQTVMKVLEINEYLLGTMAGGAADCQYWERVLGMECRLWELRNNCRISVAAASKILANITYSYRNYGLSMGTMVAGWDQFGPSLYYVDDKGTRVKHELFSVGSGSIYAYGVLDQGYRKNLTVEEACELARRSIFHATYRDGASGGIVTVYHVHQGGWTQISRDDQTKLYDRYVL
# Homo sapiens = species: Homo sapiens; experiment: To identify inhibition of the IFN signalling (Jak-Stat) pathway via expression of an eGFP reporter gene under the control of an IFN-stimulated response element (ISRE) containing MxA promoter.; format: functional; conditions: 30 µM
# [7] = target: T4, Tyrosyl-tRNA synthetase, putative (Trypanosoma cruzi (strain CL Brener)) (UniProt Q4DSP6); experiment: Trypanosoma cruzi tyrosyl tRNA synthetase (TcYRS) _High Tyrosine SOP; format: functional; conditions: 30 µM; also: in the data most compounds retested in dose-response had high values
# T4 sequence (whole entry): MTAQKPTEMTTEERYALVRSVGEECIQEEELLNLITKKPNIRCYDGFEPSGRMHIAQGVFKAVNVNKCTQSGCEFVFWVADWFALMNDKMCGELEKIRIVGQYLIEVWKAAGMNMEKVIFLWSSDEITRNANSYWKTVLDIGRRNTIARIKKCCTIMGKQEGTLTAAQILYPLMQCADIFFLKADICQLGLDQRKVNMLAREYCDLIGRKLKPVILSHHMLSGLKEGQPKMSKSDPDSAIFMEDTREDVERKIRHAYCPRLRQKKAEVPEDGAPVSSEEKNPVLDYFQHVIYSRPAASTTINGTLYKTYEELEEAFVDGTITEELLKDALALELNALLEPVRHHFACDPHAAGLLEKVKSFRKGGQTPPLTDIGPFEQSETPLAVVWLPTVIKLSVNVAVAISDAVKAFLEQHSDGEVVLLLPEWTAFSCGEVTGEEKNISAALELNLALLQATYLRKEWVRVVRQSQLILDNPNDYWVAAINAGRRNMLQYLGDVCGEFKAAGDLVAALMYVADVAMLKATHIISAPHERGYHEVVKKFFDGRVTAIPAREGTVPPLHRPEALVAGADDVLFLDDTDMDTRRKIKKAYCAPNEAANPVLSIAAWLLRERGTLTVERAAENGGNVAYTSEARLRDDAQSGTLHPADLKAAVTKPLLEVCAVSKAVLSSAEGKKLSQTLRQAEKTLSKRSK
# [8] = target: T4, Tyrosyl-tRNA synthetase, putative (Trypanosoma cruzi (strain CL Brener)); experiment: Trypanosoma cruzi tyrosyl tRNA synthetase (TcYRS) SOP; format: functional; conditions: 30 µM
# [9] = target: Chromo domain-containing protein 1 (Saccharomyces cerevisiae (strain ATCC 204508 / S288c) (Baker's yeast)) (UniProt P32657); experiment: ScCHD-1 Enzyme Inhibition Assay; format: functional; conditions: 30 µM; also: in the data most compounds retested in dose-response had high values
# Chromo domain-containing protein 1 (Saccharomyces cerevisiae (strain ATCC 204508 / S288c) (Baker's yeast)), sequence (P32657 whole entry, the tested form may be a part): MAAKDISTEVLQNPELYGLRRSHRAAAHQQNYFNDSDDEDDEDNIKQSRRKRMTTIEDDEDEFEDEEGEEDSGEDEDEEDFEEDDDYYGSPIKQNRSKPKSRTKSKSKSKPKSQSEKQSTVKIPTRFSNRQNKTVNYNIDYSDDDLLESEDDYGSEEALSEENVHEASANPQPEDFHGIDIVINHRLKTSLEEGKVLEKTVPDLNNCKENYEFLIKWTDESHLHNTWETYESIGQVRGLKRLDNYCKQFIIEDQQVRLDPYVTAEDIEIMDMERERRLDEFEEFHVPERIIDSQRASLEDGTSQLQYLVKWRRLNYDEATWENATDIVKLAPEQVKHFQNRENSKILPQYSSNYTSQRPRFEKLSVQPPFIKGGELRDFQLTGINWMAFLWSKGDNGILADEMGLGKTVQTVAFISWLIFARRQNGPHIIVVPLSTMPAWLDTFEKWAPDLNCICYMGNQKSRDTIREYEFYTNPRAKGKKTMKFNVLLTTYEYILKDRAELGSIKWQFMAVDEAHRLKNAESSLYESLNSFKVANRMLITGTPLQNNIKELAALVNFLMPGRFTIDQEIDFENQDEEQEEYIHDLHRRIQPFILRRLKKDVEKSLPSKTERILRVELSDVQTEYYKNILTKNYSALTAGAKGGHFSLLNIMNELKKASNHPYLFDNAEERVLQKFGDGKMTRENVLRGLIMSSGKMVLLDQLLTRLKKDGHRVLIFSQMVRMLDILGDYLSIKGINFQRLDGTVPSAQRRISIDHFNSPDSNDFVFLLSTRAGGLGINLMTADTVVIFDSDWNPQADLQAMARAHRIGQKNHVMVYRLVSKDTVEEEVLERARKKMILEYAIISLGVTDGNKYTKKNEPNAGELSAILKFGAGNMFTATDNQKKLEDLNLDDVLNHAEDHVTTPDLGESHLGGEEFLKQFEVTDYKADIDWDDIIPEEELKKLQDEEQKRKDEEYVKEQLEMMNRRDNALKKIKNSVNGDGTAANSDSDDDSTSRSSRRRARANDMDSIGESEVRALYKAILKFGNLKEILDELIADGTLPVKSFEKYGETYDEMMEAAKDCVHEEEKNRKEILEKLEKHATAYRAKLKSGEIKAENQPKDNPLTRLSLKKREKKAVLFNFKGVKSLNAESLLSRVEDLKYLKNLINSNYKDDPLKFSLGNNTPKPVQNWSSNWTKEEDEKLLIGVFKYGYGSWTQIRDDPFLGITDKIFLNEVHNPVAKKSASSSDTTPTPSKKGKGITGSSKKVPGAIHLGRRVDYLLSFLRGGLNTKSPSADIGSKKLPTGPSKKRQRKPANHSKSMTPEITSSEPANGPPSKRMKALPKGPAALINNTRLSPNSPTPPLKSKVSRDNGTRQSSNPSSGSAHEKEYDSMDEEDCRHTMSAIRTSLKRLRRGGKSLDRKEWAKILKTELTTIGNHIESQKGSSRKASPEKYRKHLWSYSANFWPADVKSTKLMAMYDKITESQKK
# Sialic acid-binding Ig-like lectin 9 (Homo sapiens), sequence (Q9Y336 whole entry): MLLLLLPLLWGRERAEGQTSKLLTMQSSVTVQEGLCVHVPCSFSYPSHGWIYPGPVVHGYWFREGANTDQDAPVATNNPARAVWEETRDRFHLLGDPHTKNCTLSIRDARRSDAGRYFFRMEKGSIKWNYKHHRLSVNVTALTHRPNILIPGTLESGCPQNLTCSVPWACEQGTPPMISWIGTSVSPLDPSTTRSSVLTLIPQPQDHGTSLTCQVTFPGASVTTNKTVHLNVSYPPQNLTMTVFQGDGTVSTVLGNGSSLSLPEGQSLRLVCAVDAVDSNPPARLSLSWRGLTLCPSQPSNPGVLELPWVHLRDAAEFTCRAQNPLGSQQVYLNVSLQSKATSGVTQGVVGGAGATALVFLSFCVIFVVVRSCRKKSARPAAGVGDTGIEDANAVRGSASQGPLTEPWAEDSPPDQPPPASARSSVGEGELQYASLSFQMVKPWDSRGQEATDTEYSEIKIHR
# Protein translocase subunit SecA (Escherichia coli (strain K12)), sequence (P10408 whole entry): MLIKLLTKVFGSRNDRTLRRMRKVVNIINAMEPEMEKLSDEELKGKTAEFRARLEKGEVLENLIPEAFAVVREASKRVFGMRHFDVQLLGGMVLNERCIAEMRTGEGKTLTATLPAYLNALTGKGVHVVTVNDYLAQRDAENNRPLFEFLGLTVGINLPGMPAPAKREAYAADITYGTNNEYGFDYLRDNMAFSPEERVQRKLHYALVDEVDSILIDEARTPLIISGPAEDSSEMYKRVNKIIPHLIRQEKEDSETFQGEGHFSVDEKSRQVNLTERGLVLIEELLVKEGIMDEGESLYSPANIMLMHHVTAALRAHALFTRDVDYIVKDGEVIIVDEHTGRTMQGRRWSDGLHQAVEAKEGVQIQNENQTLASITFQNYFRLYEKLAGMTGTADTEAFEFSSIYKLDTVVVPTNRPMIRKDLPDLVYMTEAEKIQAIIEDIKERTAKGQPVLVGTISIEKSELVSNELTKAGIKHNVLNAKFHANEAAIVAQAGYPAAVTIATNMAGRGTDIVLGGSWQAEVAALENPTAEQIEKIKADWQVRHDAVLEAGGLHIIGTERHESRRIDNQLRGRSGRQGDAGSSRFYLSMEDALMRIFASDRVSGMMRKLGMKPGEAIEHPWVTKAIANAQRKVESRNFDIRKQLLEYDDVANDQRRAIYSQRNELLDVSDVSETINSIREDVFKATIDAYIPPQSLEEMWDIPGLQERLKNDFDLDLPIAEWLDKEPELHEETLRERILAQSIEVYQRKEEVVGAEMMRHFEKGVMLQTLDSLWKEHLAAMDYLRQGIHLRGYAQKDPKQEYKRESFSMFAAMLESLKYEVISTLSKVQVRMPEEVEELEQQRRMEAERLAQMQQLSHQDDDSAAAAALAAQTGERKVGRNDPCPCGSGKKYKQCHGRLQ
SMILES,Percent Effect [1],Percent Effect [2],Percent Effect [3],Percent Effect [4],Percent Effect (Trypanosoma cruzi),Percent Effect [5],Percent Effect [6],Percent Effect (Homo sapiens),Percent Effect [7],Percent Effect [8],Percent Effect [9]
CCS(=O)(=O)N1CCCc2ccc(NC(=O)Cc3ccc(F)cc3)cc21,0.369%,7.79%,-1.04%,-9.41%,-5.82%,0.645%,8.53%,65.4%,-5.29%,-6.41%,-13.3%
Cc1cccnc1NC(=O)C(C)Cn1nc(C(F)(F)F)cc1C (configuration not stated),-1.64%,-4%,2.53%,4.76%,-3.73%,-1.94%,11.8%,-10.4%,3.17%,2.56%,-1.89%
Cc1cc(CN2CCN(CCOc3cccc(C#N)c3)CC2)no1,-2.32%,15.8%,-0.384%,-11.5%,-1.4%,1.44%,10.6%,3.18%,5.42%,23.5%,-5.93%
CCS(=O)(=O)N1CCc2ccc(NC(=O)Nc3cccc(SC)c3)cc21,-1.43%,-20.8%,1.15%,1.13%,0.69%,-3.23%,17.6%,77.5%,-48.7%,-73.1%,-5.8%
Cc1noc(C(C)C)c1C(=O)N1CCCN(Cc2cscn2)CC1,-4.04%,18.2%,-1.96%,-7.63%,2.25%,-0.632%,15.6%,0.184%,7.62%,21.2%,-23.9%
CC(O)CN1CCC(CNCc2cccc(OC(C)C)c2)CC1 (configuration not stated),-8.77%,8.11%,-23.9%,28.4%,8.21%,-9.22%,1.26%,9.15%,6.4%,23.5%,-14.8%
COCCN1C(=O)CC(N2CCN(c3ccc(F)cc3)CC2)C1=O (configuration not stated),0.82%,10.5%,2.05%,-7.33%,-0.0974%,-1.18%,10.3%,14.5%,-3.19%,5.2%,-4.78%
Cn1cc(CN2CCc3c(nc(-c4ccccn4)[nH]c3=O)C2)cn1,-4.53%,2.67%,8.84%,5.72%,-2.56%,-1.17%,6.78%,-0.565%,12.8%,19.2%,-1.71%
CO[C@H]1CCN(Cc2cccc(C)n2)[C@@H]2CN(Cc3cccnc3)C[C@H]12,-4.37%,13.7%,-4.89%,7.4%,12.3%,-3.99%,15.5%,6.58%,5.21%,6.17%,-8.06%
Cc1cc(C)n(-c2ccc(CNCc3ccc(OC(C)C)cc3)cn2)n1,-0.648%,13.2%,-0.778%,-0.618%,6.01%,-3.06%,15.5%,20.5%,13.2%,19.5%,-10.2%
Cc1cnn(CC2CCCN2C(=O)Cc2n[nH]c3ccccc23)c1 (configuration not stated),-5.48%,10.1%,14%,7.2%,2.17%,7.61%,-0.0819%,10.1%,8.37%,11.4%,-3.88%
CN(CC(=O)N1CCCC1Cn1cccn1)c1cnccn1 (configuration not stated),-5.14%,0%,0.965%,10.7%,-1.6%,-1.9%,-0.901%,15.8%,-2.46%,-1.27%,-2.89%
c1nc2c(c(C3CC3)n1)CCN(CC1CCOC1)CC2 (configuration not stated),-4.07%,8.11%,3.6%,-7.53%,8.31%,3.5%,20.7%,7.05%,5.41%,15.4%,-0.123%
CNC(=O)COc1ccc(CNCc2ccc(F)cc2F)cc1,-3.24%,6.94%,7.47%,-14.2%,-5.93%,-1.32%,18.6%,6.07%,4.21%,5.13%,-3.63%
O=C(N1CCCC1)N1CCc2ncnc(C3CCOC3)c2CC1 (configuration not stated),2.86%,-2.67%,9.11%,2.99%,-0.591%,3.5%,7.14%,3.4%,3.19%,-1.28%,-1.1%
COc1cccc(CN2CCOC(Cn3nc(C)cc3C)C2)c1 (configuration not stated),-1.25%,2.7%,25.1%,-0.918%,-4.88%,1.67%,18.2%,-11.1%,7.92%,15.8%,8.67%
CCN1CC(C(=O)NCc2ccnc(-n3ccnc3C)c2)CC1=O (configuration not stated),-2.69%,0%,-12.9%,-7.63%,0%,-3.18%,3.02%,20.3%,-1.07%,-2.5%,-4.95%
Cc1ccccc1CN1CCN(Cc2nccn2C)CC1,-3.45%,5.41%,-4.75%,4.96%,-3.3%,-1.6%,0.36%,16.1%,3.45%,3.7%,-1.25%
O=C(COCc1nc(-c2ccncc2)no1)N1CCCCCC1,-5.55%,5.2%,-3.82%,21.3%,-35.1%,-55.2%,8.65%,15.5%,5.38%,13.6%,120%
O=C(c1cccc(NCCO)c1)N1CCOCC1,0.755%,13%,-9.18%,2.34%,-2.46%,-5.52%,19.3%,28.8%,2.15%,11.1%,-2.11%
CC(c1ccc(Cl)cc1)N1CCN(CCS(C)(=O)=O)CC1 (configuration not stated),-3.62%,5.41%,0.609%,6.25%,-0.579%,3.81%,14%,10.3%,3.7%,14.6%,-5.14%
O=S(=O)(c1cccs1)N1CCCn2cnc(CN3CCCC3)c2C1,-4.49%,10.7%,-0.197%,0.986%,-3.48%,-60.4%,13.8%,7.16%,4.17%,12.5%,-7.45%

# Reference: ChEMBL document CHEMBL3988442, “University of Dundee, Small-Polar-MMV Screening Library” (2021)
